Screens (PubChem BioAssay)
Shown are actives, neighbours in structure and some others; about 6.2% of the full set was active somewhere.
HT1080NT lethal – kills 2HG-producing HT-1080-NT fibrosarcoma cells | HT-1080-NT fibrosarcoma viability, CellTiter-Glo ATP luminescence, 48 h | Potency, µM (series often up to 46.1 µM), actives largely listed as cytotoxic | 360,000 compounds, 1.6% hits | AID 686970;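 also: NT is the 2HG producing partner of a matched IDH1 knockdown line; nearly all actives have a fitted effect of over 55% in size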
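A 48-hour cytotoxicity screen used HT-1080-NT cells plated 2 hours before compound delivery. ATP-based CellTiter-Glo luminescence measured viability, normalized to DMSO and no-cell controls.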
HT1080 IDH1KD tx – toxicity to HT-1080 IDH1 knockdown cells (counter line); HT-1080 IDH1 knockdown viability, ATP luminescence, 48 h; 360,000 compounds, 2% hits; Potency, µM (series often up to 46.1 µM), actives largely listed as cytotoxic
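IDH1KD HT-1080 cells, 750/well, RPMI + 5% FBS; compound pinned after 2 h settling; 48 h, 37 °C; CellTiter-Glo luminescence; % activity normalised to DMSO and no-cell wells; curves fitted, classed by r2 and efficacy.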
KB-V1 cytotox – kills drug-selected multidrug resistant KB-V1 cells. AID 1347076. KB-V1 MDR cells viability, CellTiter-Glo, 72 h. 400,000 compounds, 3.4% hits. Potency, µM (titrated, usually from 46.1 µM), hits mostly cytotoxic; also: nearly all actives have a fitted effect of over 60% in size
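KB-V1, DMEM (no phenol red) + 10% FBS; cpd pin-transferred, titration series; 72 h, 37 degrees C; CellTiter-Glo, luminescence. Data normalized, curve-fit.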
S2 tox – cell viability loss in ATXN counter-screen | S2 cells (HEK-293 line with an ATXN2-luciferase reporter) viability, CellTiter-Fluor protease fluorescence, 24 h | Potency, µM (series often up to 56.7 µM), hits mostly cytotoxic | 400,000 compounds, 0.49% hits; also: nearly all actives have a fitted effect of over 40% in size
KB-3-1 cytotox – kills parental KB-3-1 adenocarcinoma cells. KB-3-1 viability, CellTiter-Glo ATP luminescence, 72 h. Potency, µM (series often up to 46.1 µM), actives largely listed as cytotoxic. 400,000 compounds, 1.4% hits; also: nearly all actives have a fitted effect of over 60% in size
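KB-3-1 cells, DMEM (no phenol red) + 10% FBS; compound by pin transfer, 72 h, 37 °C. Readout: CellTiter-Glo luminescence after 10 min. Data normalized, curve-fitted.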
ATXN2 expr inh – ATXN2 expression inhibition; HEK-293 ATXN2-luciferase reporter, luminescence, 24 h; Potency, µM (doses to about 57 µM), hits mostly inhibitors; 360,000 compounds, 0.72% hits; also: nearly all actives have a fitted effect of over 55% in size
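qHTS (up to 57 uM final) was run with 24 h compound exposure of reporter cells at 37 °C. Each well was multiplexed: SteadyGlo luminescence measured ATXN2-luciferase expression after a fluorogenic Gly-Phe-AFC viability readout (25 uM final).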
Numbers stand for hits; 0 = inactive; ? = inconclusive; - = no result shown; ! = not confirmed by another sample. Calls follow the shape of the dose curve; as a rule, active = well fitted curve in the direction sought with a large enough effect; inconclusive = small, poorly fitted or top-dose-only effect, or another doubt; inactive = no such curve, though single readings can be large; an effect the other way counts as inactive or inconclusive.

SMILES	HT1080NT lethal	HT1080 IDH1KD tx	KB-V1 cytotox	S2 tox	KB-3-1 cytotox	ATXN2 expr inh
CCOc1ccc(NC(=O)/C(C#N)=C\c2ccc(N3CCCC3)c(C)c2)cc1	0	0	0	0	0	0
Cc1cc(NC(=O)CSc2nc(-c3ccc(Cl)cc3)cs2)no1	?	?	0	0	0	0
O=C(NNC1=C(C(=O)C(F)(F)F)CCC1)c1cccc(Cl)c1	?	23µM	?	?	?	?
O=C(Nc1cc(S(=O)(=O)N2CCOCC2)ccc1Cl)c1cc([N+](=O)[O-])ccc1Cl	9.2µM	21µM	?	?	?	?
COc1ccc(C(=O)COC(=O)CCCC(=O)Nc2ccc(C(C)=O)cc2)cc1	-	-	0	0	0	0
COc1ccc2cc(-c3cc(C(=O)O)c4ccccc4n3)ccc2c1	?	?	0	0	15µM	?
CCOC1=C2CN(S(=O)(=O)c3ccc(Cl)cc3)[C@H](c3ccccc3)C[C@@H]2N(S(=O)(=O)c2ccc(C)cc2)[C@H](c2ccccc2)C1	0	0	0	0	0	0
CCc1c(C)nc2ncnn2c1N1CCCC(C(=O)NCc2cccs2)C1 (centres undefined)	0	0	16µM	0	?	0
COc1cc(OC)cc(C(=O)NC(=S)N2CCCCCC2)c1	0	0	18.4µM	0	0	0
COc1cccc2sc(N(CCN(C)C)C(=O)/C=C/c3cccs3)nc12	0	?	0	?	0	-
O=C(c1cccc(Cl)c1Cl)N(Cc1ccco1)Cc1cccs1	-	-	0	-	0	-
Cc1ccc(Cn2ccc(NC(=O)c3cc(-c4cccc(Cl)c4)on3)n2)cc1	0	0	15µM	?	0	0
COc1ccc(OCC2c3cc(OC)c(OC)cc3CCN2C(=O)c2ccc(F)cc2)cc1 (centres undefined)	-	-	0	0	0	0
Cc1ncc2c(c1CNC(=O)/C=C/c1cccs1)CCN(C(=O)c1noc3c1CCCC3)C2	-	-	-	0	-	-
COc1cccc(NC(=O)CN(C)CC(=O)c2c(C)[nH]c3ccccc23)c1	0	0	0	?	0	0
COc1cc(C2C(=O)N(C3CCCC3)CC(=O)N2Cc2ccco2)ccc1OC(C)C (centres undefined)	0	0	3.66µM	0	0	0
COc1ccc(C(=O)NC(=S)N2CCCC2)cc1	0	0	0	?	0	0
Cc1nc2ccccc2nc1CN1CCOc2ccc(C(C)(O)COc3ccccc3)cc2C1 (centres undefined)	-	-	-	0	-	-
C=CCNC(=O)/C(=C\c1ccc2c(c1)OCO2)NC(=O)c1ccc(Br)cc1	0	0	23µM	0	0	0
O=C(NC1CC1)C1CC(=O)N(c2cccc(Cl)c2)C1 (centres undefined)	0	0	?	0	0	0
COc1ccc(OC)c(C(=O)N(Cc2cc3cccc(C)c3nc2N2CCC(O)CC2)C2CC2)c1	-	-	-	0	-	-
CNC(=S)N/N=C/c1cn(Cc2ccc(F)cc2)c2ccccc12	0	0	15µM	?	?	0
CN(C)CCNC(=O)c1cccc(-c2cnc3c(NC=O)cc(-c4cc(F)c(F)c(F)c4)cn23)c1	?	18.4µM	0	-	0	?
Cc1cccc(-n2cnc3cc(C(=O)NCC4CCCO4)ccc32)c1 (centres undefined)	?	?	?	0	18µM	-
Brc1cc2c(cc1CN1CCc3ccccc3C1)OCO2	0	0	0	0	0	-
SMILES	HT1080NT lethal	HT1080 IDH1KD tx	KB-V1 cytotox	S2 tox	KB-3-1 cytotox	ATXN2 expr inh
Cc1ccc2cn[nH]c2c1NC(=S)NC(=O)c1ccccc1	0	0	21µM	0	0	0
COCCn1c(=NC(=O)CSCC(=O)NC2CCCCC2)sc2cc(OC)ccc21	0	0	2.9µM	0	?	0
COC(=O)/C(=C1/Oc2cc(C)oc(=O)c2S1)C(F)(F)F	0	14.6µM	0	-	0	?
Cn1cc(C=CC(=O)c2cccc(F)c2)cc1C=CC(=O)NO	-	-	-	-	-	0
COc1ccc(-c2nc(-c3ccccc3OC)no2)cc1OC	0	0	6.5µM	0	?	0
CC(C)(C)c1ccc(Cn2c(=O)cnc3ccccc32)cc1	9.2µM	7.3µM	?	0	?	?
CCN(CC)C1Oc2cc3c(cc2C(c2cc(OC)c(O)c(OC)c2)C1C)OCO3 (centres undefined)	?	?	?	?	?	0
O=C(CN(Cc1ccccc1)S(=O)(=O)c1cccc(C(F)(F)F)c1)NC1CCCCC1	0	0	3.7µM	0	0	0
CC1C=CCC2C(=O)N(c3cccc(C(=O)N4CCN(c5ccc(F)cc5)CC4)c3)C(=O)C12 (centres undefined)	0	0	18.4µM	0	0	0
CCOC(=O)C1CCN(CC(=O)c2c(C)[nH]c3cc(C)ccc23)CC1	0	0	0	0	0	0
CN(C)c1ccc(/C=C(\NC(=O)c2ccccc2)C(=O)NCc2cccnc2)cc1	0	0	0	?	0	0
Cc1cc(NC(=O)c2ccc3c(c2)OCCO3)no1	0	0	0	0	0	11µM
C/C(=N\NC(N)=O)c1ccccc1	0	0	?	0	0	0
Cc1ncnc2nc[nH]c12	-	-	10µM	-	3.3µM	-
COc1ccccc1CN1CCCC(n2cc(C(=O)N3CCCC3)nn2)C1 (centres undefined)	-	-	-	0	-	-
FC(F)(F)c1cccc(-c2nc3nc(Cl)c(Cl)nc3[nH]2)c1	?	?	?	0	2.59µM!	-
CN1N=C(N)c2cn(C3OC(COP(=O)(O)O)C(O)C3O)c3ncnc1c23 (centres undefined)	0	?	?	0	1.84µM	0
Cc1nn(CCCC(=O)Nc2ccccc2C(F)(F)F)c(=O)c2nn(-c3ccccc3)c(C)c12	-	-	0	-	0	-
CC1CCN(c2nc3c(c(=O)n(C)c(=O)n3C)n2CCSc2nc3ccccc3s2)CC1	0	0	15µM	?	?	0
COc1cc(OC)cc(-c2c(-c3ccc(F)cc3)c3cc(-c4ccc5[nH]ccc5c4)ccc3n2C)c1	0	0	21µM	0	0	0
CCCCCCC(=O)N(O)C1CC(=O)N(c2ccc(Br)cc2)C1=O (centres undefined)	?	16µM	0	0	0	0
CCOC(=O)[C@]12CCC=C1N(Cc1cccc3ccccc13)C(=O)[C@H](CC(=O)NCCCCc1ccccc1)C2	0	0	16µM	?	?	0
COCCn1c(-c2ccc(-c3ccc([N+](=O)[O-])cc3Br)o2)nc2c1c(=O)[nH]c(=O)n2CC(C)C	?	0	7.3µM	-	0	0
O=C(NC(=S)Nc1ccc(S(=O)(=O)N2CCCC2)cc1)c1cccs1	0	0	10.3µM	0	0	0
CC(C)C(NS(C)(=O)=O)c1nnc2n1CCN(Cc1ccc(Cl)cc1)CC2 (centres undefined)	-	-	-	0	-	-
c1ccc(N2CCN(c3ncnc4c3nc3n4CCCCC3)CC2)cc1	-	-	?	0	?	?
Cc1nc2ccccc2c(=O)n1-c1ccc(NC(=O)c2cccc([N+](=O)[O-])c2)cc1	-	-	0	?	0	?
